Bioassay records: PubChem BioAssay, National Center for Advancing Translational Sciences (NCATS)
RE007 growth inh: qHTS Assay for Inhibitors of the HIV-1 protein Vpr; S. pombe RE007 Vpr strain, BacTiter-Glo ATP luminescence, 24 h; Potency, µM (top dose mostly 92.2 µM), hits mostly inhibitors; actives 0.21% (n = 360,000); AID 651644, 2012; active means well fitted falling curve with a large enough effect; inconclusive means small, poorly fitted or top-dose-only effect; inactive means no such curve, though single readings can be large or run the other way; further: nearly all actives have a fitted effect of over 50% in size
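Fission yeast strain RE007, carrying one chromosomally integrated HIV-1 vpr copy, was seeded at OD 0.01 in PMG+AL medium with 23 nL pinned compound. After 24 h at 30 °C and 99% humidity, viability was read by BacTiter-Glo luminescence.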
SARS PLP yeast: qHTS of Yeast-based Assay for SARS-CoV PLP; S. cerevisiae expressing SARS-CoV PLpro, growth rescue; actives 0.19% (n = 330,000); Potency, µM (top dose mostly 32.9 µM), usual class: activators; calls by dose curve; further: nearly all actives have a fitted effect of over 55% in size
Pf growth 48h: Primary qHTS for delayed death inhibitors of the malarial parasite plastid, 48 hour incubation; Potency, µM (doses to about 28.7 µM), usual class: inhibitors; actives 5.9% (n = 310,000); P. falciparum luciferase growth in erythrocytes, 48 h
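Compounds are pin-transferred into medium, infected erythrocytes (2% hematocrit, 0.1% parasitemia final) are added, and plates sit one parasite generation at 37 C in 5% CO2. Detection reagent is then added and luminescence measured.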
NS1 inh: qHTS Assay for Inhibitors of Influenza NS1 Protein Function; Potency, µM (doses to about 46.1 µM); actives 0.4% (n = 270,000); AID 2326, 2010; calls by dose curve; further: actives are rising curves; nearly all actives have a fitted effect of over 50% in size
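OD600 was taken as the measure of yeast growth restored by compound in an NS1-expressing S. cerevisiae strain. Cells had been washed out of glucose medium and diluted 1:100 into galactose -URA medium, pH 6.0.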
Pf growth 96h: Primary qHTS for delayed death inhibitors of the malarial parasite plastid, 96 hour incubation; P. falciparum luciferase reporter growth, 96 h; Potency, µM (highest dose often 28.7 µM), usual class: inhibitors; actives 6.9% (n = 320,000); AID 504834, 2011
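Erythrocytes infected with luciferase-expressing P. falciparum were dispensed at 2% hematocrit and 0.05% parasitemia (final), then incubated with compounds 96 hours at 37 C in 5% CO2. Luminescence after detection reagent addition reported growth.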
Hits are given with their value; 0 = inactive; ? = inconclusive; - = not tested or not shown; [ ] = dose if it differs, or a comment. A selection: hits, their analogues and other compounds. The true share with any hit is near 9.5%. Unless noted, the call rests on the fitted dose curve; in most records, active means well fitted inhibition curve with a large enough effect; inconclusive means small, poorly fitted or top-dose-only effect, or another doubt; inactive means no such curve, though single readings can be large or run the other way.

SMILES | RE007 growth inh | SARS PLP yeast | Pf growth 48h | NS1 inh | Pf growth 96h
Cc1oc(-c2ccccc2Cl)nc1CSCC(=O)NC1CC1 | 0 | 0 | ? | 0 | ?
O=C(NCC1CCCO1)c1cc([N+](=O)[O-])ccc1N1CCC(Cc2ccccc2)CC1 (stereo unspecified) | 0 | 0 | 11.7µM | - | ?
Cc1cc(C)cc(OCC(=O)N/N=C/c2ccc([N+](=O)[O-])o2)c1 | 0 | 0 | 9.28µM | - | 0
COc1ccccc1C1Nc2ccccc2NC2=C1C(=O)CC(C)(C)C2 (stereo unspecified) | 0 | 0 | 0 | 0 | 0
CSCCC(NC(=O)c1cccc(S(=O)(=O)N2CCN(C(C)=O)CC2)c1)c1nc2ccccc2[nH]1 (stereo unspecified) | 0 | - | - | - | -
COC(=O)c1ccccc1NC(=O)CN1C(=O)c2ccccc2C1=O | 0 | - | - | - | -
C[C@@H]1c2cccc(O)c2C(O)=C2C(=O)[C@@]3(O)C(O)=C(C(N)=O)C(=O)[C@@H](N(C)C)[C@@H]3[C@@H](O)[C@@H]21 | - | - | 7.57µM | - | 1.51µM
O=C(Cc1ccccc1)Nc1ccccc1C(=O)NCC1CCCO1 (stereo unspecified) | 0 | 0 | 0 | 0 | 13.1µM
Cc1nc2ncnn2c(C)c1CCC(=O)NCCC1=CCCCC1 | 0 | 0 | ? | 0 | ?
Cc1[nH]c(-c2ccc(F)cc2)cc1C(=O)N1CCN(c2ccccc2)CC1 | 0 | 0 | 0 | 0 | 0
COC(=O)c1ccc(CN2CCc3ccccc32)cc1 | 0 | 0 | 0 | 0 | 0
COCc1ccc(C(=O)NC2CCCc3c2cnn3-c2cc(C)cc(C)c2)s1 (stereo unspecified) | 0 | 0 | ? | 0 | 7.4µM
CC(C)c1cccc(C(C)C)c1OCCn1ccnc1 | 0 | 0 | 13µM | 0 | 0
CCn1c(=O)n(CC)c2cc(N3CCCC3)c(NC(=O)c3cccc(Cl)c3)cc21 | 0 | 0 | ? | 0 | 12µM
Cc1ccc(C)c(-c2nnc(NC(=O)CCS(=O)(=O)c3ccc(F)cc3)o2)c1 | 0 | 0 | 0 | - | 0
CCn1c(=O)n(CC)c2cc(N3CCCC3)c(NC(=O)c3cc(Cl)ccc3OC)cc21 | 0 | 0 | ? | 0 | 8.3µM
COc1ccc(NC(=S)N(CCN(C)C)C(C)c2ccco2)cc1Cl (stereo unspecified) | - | 0 | 0 | 0 | 10.4µM
O=C(NC(=S)NCc1ccccc1)c1cccc([N+](=O)[O-])c1 | 0 | 0 | 0 | 0 | 0
CCCC[n+]1ccn(-c2nc3ccccc3nc2[N-]S(=O)(=O)c2ccccc2)c1 | 0 | 0 | - | 0 | 14.7µM
COC(=O)[C@@H]1CC[C@H](C)[C@@H](c2ccc(C)cc2)N1C(=O)c1ccc(/C=N/OC[C@@H](O)COCc2ccco2)cc1 | - | 0 | 6.6µM | 0 | 6.6µM
O=C(COC(=O)c1ccccc1O)Nc1ccc(OC(F)F)cc1 | 0 | 0 | 0 | 0 | 9.28µM
N#CC(C#N)=Cc1cn(-c2ncc(C(F)(F)F)cc2Cl)c2ccccc12 | 0 | 0 | 0 | 0 | 0
Cc1ccccc1NC(=O)c1ccc(CN2CCc3ccccc3C2)cc1 | 0 | 0 | 0 | 0 | 0
CCCC(=O)NCCc1c2n(c3ccc(OC)cc13)CCCc1ccccc1-2 | - | - | - | 0 | -
CCOC(=O)c1ccc(NC(=O)c2ccc3c(c2)C(=O)N(Cc2cccnc2)C3=O)cc1 | 0 | 0 | 0 | 0 | 0
SMILES | RE007 growth inh | SARS PLP yeast | Pf growth 48h | NS1 inh | Pf growth 96h
CCCOc1ccc(CCC(=O)N/N=C/c2ccc([N+](=O)[O-])o2)cc1 | 0 | 0 | ? | 0 | 11.7µM
Cc1occc1-c1nnc(SCC(=O)Nc2nc3ccccc3s2)o1 | 0 | 0 | 0 | 0 | -
CCN(CC)C(=O)c1cc([N+](=O)[O-])cc2c1-c1ccc([N+](=O)[O-])cc1C2=C(C#N)C#N | 0 | 0 | 15µM | 0 | ?
FC(F)(F)c1nnc2c(Sc3ccccn3)nc3ccccc3n12 | 0 | 0 | 9.28µM | 0 | 0
C=CCN1C[C@@H](C)N(C(c2ccc(C(=O)N(CC)CC)cc2)c2cccc(OC)c2)C[C@@H]1C (stereo partly specified) | 0 | - | 1.7µM | - | 0
COc1ccc(C(=O)C2CCCN(Cc3c(O)cccc3OC)C2)cc1OC (stereo unspecified) | 0 | 0 | ? | 0 | ?
COC(=O)c1ccc(C(=O)N(C)C2CCCN(Cc3ccccc3F)C2)cc1 (stereo unspecified) | 0 | 0 | 0 | 0 | 0
Cc1ccnc(NC(=O)CCC(=O)N(CC(=O)NCc2ccc(F)cc2)Cc2ccccc2)c1 | 0 | 0 | 0 | 0 | 0
Nc1nonc1-n1nnc(C(=O)N/N=C/c2ccc(F)cc2)c1-c1ccc2c(c1)OCO2 | 0 | 0 | 0.117µM | 0 | 0.0657µM
NC(=O)CC(NC(=O)Cc1ccc(Br)cc1)c1ccc(NCCN2CCCC2)c([N+](=O)[O-])c1 (stereo unspecified) | 0 | 0 | 0 | 0 | ?
O=C(Nc1sc2c(c1C(=O)NCc1cccnc1)CCCC2)c1ccco1 | 0 | 0 | ? | 0 | ?
COC(=O)C1=C(c2ccc(F)cc2F)C[C@@H]2CC[C@H]1N2C(=O)NCCOc1ccccc1Cl | 0 | 0 | ? | - | 10µM
Cc1ccccc1-[n+]1c(-c2ccccc2)cc(-c2ccccc2)cc1-c1ccccc1 | 0 | 0 | 0.329µM | - | 0.185µM
Cc1cccc(-c2cc3nc(C)cc(=O)n3[nH]2)c1 | 0 | - | - | - | -
CCCCn1c(SCC(=O)NCc2ccco2)nc2ccc(N3CCOCC3)cc2c1=O | 0 | 0 | 15µM | 0 | 0
Cc1[nH]c2ccccc2c1C(=O)C(=O)N(C)C1CCCCC1 | 0 | 0 | 2.6µM | 0 | 2.6µM
CCOc1ccccc1OCC(=O)Nc1cccc(S(=O)(=O)N2CCCCCC2)c1 | 0 | 0 | ? | - | 13µM
Cc1oc(-c2ccccc2F)nc1CSCC(=O)NC1CCCC1 | 0 | 0 | 0 | 0 | 1.47µM
CCc1nc2c(OCC3COc4ccccc4O3)cccn2c1N(C)C(=O)c1cccs1 (stereo unspecified) | 0 | - | - | - | -
Cc1ccc(NC(=O)c2ccc(CSc3ccccn3)cc2)cc1 | 0 | 0 | 0 | 0 | 0
NS(=O)(=O)c1ccc(CNC(=S)Nc2cc(S(=O)(=O)N3CCOCC3)ccc2Cl)cc1 | 0 | - | - | - | -
CC(=O)O[C@H]1C(=O)[C@@]2(C)C([C@H](OC(=O)c3ccccc3)[C@]3(O)C[C@H](OC(=O)[C@H](O)[C@@H](NC(=O)c4ccccc4)c4ccccc4)C(C)=C1C3(C)C)[C@]1(OC(C)=O)CO[C@@H]1C[C@@H]2O (stereo partly specified) | - | - | - | 0 | -
CC(=O)/C=C\c1cn(-c2ncc(C(F)(F)F)cc2Cl)c2ccccc12 | 0 | 0 | ? | 0 | 10µM
CC(C)(C)NCC(O)c1cc(O)cc(O)c1 (stereo unspecified) | 0 | 0 | 0 | 0 | 0
